About 8,800 targets were measured; listed, in parts, are those with a hit and a random draw of the rest. About 0.5% of all pairs of compound and target were hits.
Tests used:
Assay in all cases: log2 fold change, soluble protein after heating vs DMSO (PISA); higher = thermal stabilisation; K562 lysate, 10 uM; active = over 0.2 and 3.5 SD of the protein, either way, in both replicates (recomputed)
[1] = compound: C/C(=N\NC(=O)C1=CC(=CC=C1)S(=O)(=O)N2CCOCC2)/C3=C(C=CC(=C3)Cl)O
Method in brief: (§1)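 K562 pellets were dounce-homogenised in PBS pH 7.4 with 1 mM MgCl2, and the crude extract at 1 mg/mL protein was treated with 10 μM compound for 30 min. Aliquots were heated for 3 min across 48°C-58°C, pooled, and brought to 0.5% NP-40 at 4°C; soluble protein was the supernatant after 21,000xg for 90 min. Soluble protein was quantified by TMTpro 16plex LC-MS/MS with channel sums equalised, and reported as log2 fold change in thermal stability against DMSO controls, with values from duplicates.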

[2] = compound: C1=CC2=C(C=CC(=C2)/C=C\3/C(=O)NC(=NCC4=CC=CS4)S3)N=C1
Method in brief: as §1

[3] = compound: C1=CC=C(C=C1)C2=NC(=C(N2)C3=CC=NC=C3)C4=CC(=C(C=C4)Cl)O
Method in brief: as §1

[4] = compound: C1=CC=C2C(=C1)C3=NNC4=CC=CC(=C43)C2=O
Method in brief: as §1

[5] = compound: C1CCN(C1)C(=O)NC2=CC=CC(=C2)NC3=NC=C(C(=N3)NCCC4=CN=CN4)Br
Method in brief: as §1

[6] = compound: C1CN(CCC1(CC2=CC=C(C=C2)Cl)N)C3=NC=NC4=C3C=CN4
Method in brief: as §1

[7] = compound: C1COCCN1CCN2C3=CC=CC=C3N=C2NC(=O)C4=CC(=CC=C4)[N+](=O)[O-] [IRAK-1-4 Inhibitor I]
Method in brief: as §1

[8] = compound: C#Cc1cccc(Nc2ncnc3cc(OCCOC)c(OCCOC)cc23)c1 [erlotinib]
Method in brief: as §1

[9] = compound: C1=CC(=CC=C1C2=NC3=C(N2)C=C(C=C3)C(=O)N)OC4=CC=C(C=C4)Cl
Method in brief: as §1

[10] = compound: C1=CC2=NC=CN=C2C=C1/C=C/3\C(=O)NC(=O)S3
Method in brief: as §1

Measured: log2 fold change

ZDHHC17 (UniProt Q8IUH5)
Chain of UniProt Q8IUH5 (Q8IUH5 whole entry, looked up): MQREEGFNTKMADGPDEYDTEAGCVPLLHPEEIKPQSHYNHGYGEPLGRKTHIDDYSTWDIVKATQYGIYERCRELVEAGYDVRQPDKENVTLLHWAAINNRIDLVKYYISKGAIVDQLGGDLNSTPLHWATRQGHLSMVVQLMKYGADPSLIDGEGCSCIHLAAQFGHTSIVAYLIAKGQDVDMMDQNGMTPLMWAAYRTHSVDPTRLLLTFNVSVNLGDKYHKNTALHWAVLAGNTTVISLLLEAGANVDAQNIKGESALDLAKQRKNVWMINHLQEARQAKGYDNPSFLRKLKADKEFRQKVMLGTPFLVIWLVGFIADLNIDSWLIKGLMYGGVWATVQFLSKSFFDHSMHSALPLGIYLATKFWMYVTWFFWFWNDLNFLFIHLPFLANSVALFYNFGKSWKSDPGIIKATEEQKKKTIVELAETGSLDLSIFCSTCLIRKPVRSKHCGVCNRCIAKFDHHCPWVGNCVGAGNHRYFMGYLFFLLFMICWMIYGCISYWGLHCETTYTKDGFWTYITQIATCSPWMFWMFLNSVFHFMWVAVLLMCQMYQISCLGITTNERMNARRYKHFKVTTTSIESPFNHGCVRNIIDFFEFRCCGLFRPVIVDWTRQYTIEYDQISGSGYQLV
inactive: [1] 0.197 | [2] 0.011 | [3] -0.082 | [4] -0.247 | [5] -0.066 | [6] -0.027 | [7] 0.205

UTRN isoform 2 (UniProt P46939)
Chain of UniProt P46939 (P46939 whole entry, looked up): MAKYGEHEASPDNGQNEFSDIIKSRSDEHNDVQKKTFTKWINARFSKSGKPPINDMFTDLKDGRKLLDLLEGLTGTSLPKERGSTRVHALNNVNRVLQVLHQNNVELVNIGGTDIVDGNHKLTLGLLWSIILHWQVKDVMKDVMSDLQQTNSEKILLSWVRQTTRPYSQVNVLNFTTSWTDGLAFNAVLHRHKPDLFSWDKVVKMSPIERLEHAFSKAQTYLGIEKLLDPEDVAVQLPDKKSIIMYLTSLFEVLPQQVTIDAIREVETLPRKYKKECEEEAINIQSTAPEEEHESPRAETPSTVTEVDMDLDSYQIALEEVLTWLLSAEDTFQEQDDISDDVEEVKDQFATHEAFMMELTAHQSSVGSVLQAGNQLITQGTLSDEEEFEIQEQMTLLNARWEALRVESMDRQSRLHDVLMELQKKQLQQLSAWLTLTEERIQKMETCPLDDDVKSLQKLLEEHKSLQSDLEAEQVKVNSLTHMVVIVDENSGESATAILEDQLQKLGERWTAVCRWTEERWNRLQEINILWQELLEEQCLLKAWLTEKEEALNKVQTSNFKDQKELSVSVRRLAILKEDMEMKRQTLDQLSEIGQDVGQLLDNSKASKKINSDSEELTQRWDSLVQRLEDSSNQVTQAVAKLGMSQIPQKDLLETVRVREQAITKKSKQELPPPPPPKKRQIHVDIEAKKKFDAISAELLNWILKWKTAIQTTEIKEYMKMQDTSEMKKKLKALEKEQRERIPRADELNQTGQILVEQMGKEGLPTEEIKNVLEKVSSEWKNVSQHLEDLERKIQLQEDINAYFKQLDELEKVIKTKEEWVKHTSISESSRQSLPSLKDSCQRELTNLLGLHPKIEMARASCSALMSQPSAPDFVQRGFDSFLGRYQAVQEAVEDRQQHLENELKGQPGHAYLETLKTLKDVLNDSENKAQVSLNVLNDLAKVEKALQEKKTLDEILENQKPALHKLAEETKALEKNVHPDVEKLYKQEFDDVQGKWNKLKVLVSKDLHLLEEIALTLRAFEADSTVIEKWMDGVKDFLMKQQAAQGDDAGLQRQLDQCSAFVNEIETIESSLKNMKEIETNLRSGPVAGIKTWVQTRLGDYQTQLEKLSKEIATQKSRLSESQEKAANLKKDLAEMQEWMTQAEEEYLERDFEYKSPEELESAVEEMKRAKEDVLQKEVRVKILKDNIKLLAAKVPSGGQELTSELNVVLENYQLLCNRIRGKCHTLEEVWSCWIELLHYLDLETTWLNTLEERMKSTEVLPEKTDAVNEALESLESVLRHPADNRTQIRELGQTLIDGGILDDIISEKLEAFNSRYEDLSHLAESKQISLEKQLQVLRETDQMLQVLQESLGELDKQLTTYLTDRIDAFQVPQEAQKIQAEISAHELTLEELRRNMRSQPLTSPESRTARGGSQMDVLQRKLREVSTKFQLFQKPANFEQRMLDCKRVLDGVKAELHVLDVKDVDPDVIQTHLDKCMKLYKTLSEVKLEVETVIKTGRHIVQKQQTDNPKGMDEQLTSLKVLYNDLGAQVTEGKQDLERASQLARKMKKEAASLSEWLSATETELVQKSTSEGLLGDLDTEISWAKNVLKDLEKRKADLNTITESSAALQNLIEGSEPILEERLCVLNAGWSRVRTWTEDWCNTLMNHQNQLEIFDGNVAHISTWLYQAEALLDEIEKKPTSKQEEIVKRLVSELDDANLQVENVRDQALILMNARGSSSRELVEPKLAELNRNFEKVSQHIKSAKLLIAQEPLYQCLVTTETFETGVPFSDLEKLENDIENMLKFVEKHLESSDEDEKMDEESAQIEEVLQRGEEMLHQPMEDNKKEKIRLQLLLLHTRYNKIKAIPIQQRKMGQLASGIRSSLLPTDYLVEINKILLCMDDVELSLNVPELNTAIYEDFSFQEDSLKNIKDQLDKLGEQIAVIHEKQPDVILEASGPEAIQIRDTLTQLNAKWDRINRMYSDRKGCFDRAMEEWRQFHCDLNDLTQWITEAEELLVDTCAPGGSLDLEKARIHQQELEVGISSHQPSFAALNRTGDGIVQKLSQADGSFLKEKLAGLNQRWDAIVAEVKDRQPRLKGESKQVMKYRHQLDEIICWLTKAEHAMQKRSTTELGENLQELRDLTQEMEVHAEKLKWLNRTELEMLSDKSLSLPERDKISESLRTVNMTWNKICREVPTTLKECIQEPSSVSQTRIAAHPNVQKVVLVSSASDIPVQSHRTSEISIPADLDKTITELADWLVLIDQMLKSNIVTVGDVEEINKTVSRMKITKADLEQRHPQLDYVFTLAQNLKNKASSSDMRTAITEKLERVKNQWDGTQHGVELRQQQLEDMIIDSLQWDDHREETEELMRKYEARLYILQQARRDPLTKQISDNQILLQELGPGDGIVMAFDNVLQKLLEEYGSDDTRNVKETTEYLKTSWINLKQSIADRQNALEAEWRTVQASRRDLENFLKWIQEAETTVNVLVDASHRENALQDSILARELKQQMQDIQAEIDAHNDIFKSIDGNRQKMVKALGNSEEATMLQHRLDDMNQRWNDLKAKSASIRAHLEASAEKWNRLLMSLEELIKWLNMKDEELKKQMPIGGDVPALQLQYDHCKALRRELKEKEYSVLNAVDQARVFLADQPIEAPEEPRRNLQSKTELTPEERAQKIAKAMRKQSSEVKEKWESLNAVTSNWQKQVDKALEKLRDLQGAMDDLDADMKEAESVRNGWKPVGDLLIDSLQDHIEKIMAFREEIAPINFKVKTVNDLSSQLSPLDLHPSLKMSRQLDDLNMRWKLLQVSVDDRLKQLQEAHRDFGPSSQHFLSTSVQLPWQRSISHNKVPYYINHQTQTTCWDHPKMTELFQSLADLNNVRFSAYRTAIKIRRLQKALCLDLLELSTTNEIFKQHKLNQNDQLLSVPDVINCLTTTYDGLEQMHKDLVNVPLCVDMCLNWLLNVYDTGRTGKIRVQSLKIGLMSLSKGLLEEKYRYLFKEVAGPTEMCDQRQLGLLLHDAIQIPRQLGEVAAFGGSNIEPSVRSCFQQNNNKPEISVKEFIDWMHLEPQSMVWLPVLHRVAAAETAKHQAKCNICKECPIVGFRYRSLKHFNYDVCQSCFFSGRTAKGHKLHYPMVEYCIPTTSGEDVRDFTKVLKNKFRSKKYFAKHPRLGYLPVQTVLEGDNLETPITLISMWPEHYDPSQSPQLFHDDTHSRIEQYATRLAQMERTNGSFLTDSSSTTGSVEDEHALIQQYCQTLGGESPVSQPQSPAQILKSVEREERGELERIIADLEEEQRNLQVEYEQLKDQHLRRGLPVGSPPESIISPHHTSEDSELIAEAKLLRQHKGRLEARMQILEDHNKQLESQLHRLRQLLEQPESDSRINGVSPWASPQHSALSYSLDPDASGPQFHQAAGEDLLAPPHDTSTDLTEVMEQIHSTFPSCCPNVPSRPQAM
inactive: [8] -0.222 | [9] 0.247 | [10] -0.072 | [5] 0.135 | [6] 0.171

Source: the supplement of paper PMC10849652
